The whole screen tested about 340,000 compounds, of which about 1,400 (0.41%) were called active.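 How the source made its calls: active means response above a set limit, near 3 SD of response in nonfluorescent compounds (cut at about 42% in these data); inactive means the rest.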 For the sample, actives were picked, then their nearest neighbours and some compounds at random.

In the assay the target is Beta-2 adrenergic receptor (Homo sapiens) (UniProt P07550). The assay can be described thus: agonist-induced loss of surface beta2AR – cell-based, FAP fluorogen, flow cytometry, primary screen (AID 504454). The conditions noted are these: Am2.2-beta2AR cells, FAP receptor internalization, hits give high values, concentration not given here. On the technique in general: In flow cytometry, cells or beads pass a laser one at a time.
Sequence of Beta-2 adrenergic receptor (Homo sapiens) (P07550 whole entry, looked up): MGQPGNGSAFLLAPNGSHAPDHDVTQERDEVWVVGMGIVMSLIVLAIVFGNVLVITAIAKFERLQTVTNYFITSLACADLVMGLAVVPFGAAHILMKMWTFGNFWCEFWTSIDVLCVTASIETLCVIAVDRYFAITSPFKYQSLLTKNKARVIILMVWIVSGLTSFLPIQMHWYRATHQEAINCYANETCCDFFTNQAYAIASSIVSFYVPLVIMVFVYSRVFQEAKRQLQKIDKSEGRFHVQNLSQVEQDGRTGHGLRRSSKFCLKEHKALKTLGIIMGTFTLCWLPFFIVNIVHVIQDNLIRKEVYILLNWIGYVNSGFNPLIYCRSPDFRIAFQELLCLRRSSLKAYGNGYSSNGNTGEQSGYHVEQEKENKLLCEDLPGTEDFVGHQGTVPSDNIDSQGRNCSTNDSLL
In the case of `O=C(N/N=C/c1c(O)n(C2CC2)c(=S)[nH]c1=O)c1ccccc1Cl`, the response was -2.3% (inactive).

For the compound `CN1CCC[C@@H]1CCO[C@](C)(c1ccccc1)c1ccc(Cl)cc1`, the response is 7.46% (inactive).

Consider `CCCC(C)n1[nH]c(=O)c2c1NC(=O)CSC2c1ccc(OC)c(OC)c1` (stereo not given), for which the response is -2.18% (inactive).

For `CCc1ccc(OCC(=O)N2CCN(CC(=O)Nc3ccccc3Cl)CC2)cc1`, the response was 1.84% (inactive).

On to `CCC(=O)CC(c1ccc([N+](=O)[O-])cc1)c1c(O)c2ccccc2oc1=O` (stereo not given), for which the response is 8.6% (inactive).

With `Cc1c(Oc2cc(NN3CCCCC3)c([N+](=O)[O-])cc2[N+](=O)[O-])cccc1[N+](=O)[O-]`, the response is -2.15% (inactive).

`O=C1NC(=O)N(CCc2ccc(F)cc2)C(=O)/C1=C/C=C/c1ccccc1`: the response is 18.2% (inactive).

For `O=C(N/N=C/c1c(O)n(C2CC2)c(=S)[nH]c1=O)c1ccccc1`, the response was 88.2% (active).

Regarding `C[C@]12CCC3C(CC[C@H]4[C@H](O)[C@H](O)CC[C@]34C)C1CCC2=O` (stereo not given in full), the response is 0.88% (inactive).

As for `NC(=O)Nc1cccc(C(F)(F)F)c1`, the response was -1.13% (inactive).

Take `O=C1NC(=O)N(Cc2ccco2)C(=O)/C1=C\c1ccc(-c2ccc(F)cc2)o1`: the response was 47.3% (active).

For the compound `Cc1ccc(C(C)C)c(OCC(=O)N2CCN(CC(=O)N3CCOCC3)CC2)c1`, the response is 1.49% (inactive).

Turning to `CCC(=O)c1ccc(OCC(=O)N2CCN(CC(=O)Nc3ccc(C)cc3)CC2)cc1`, the response is 80.6% (active).

For the compound `Cc1ccc(N2C(=O)NC(=O)C(CCc3ccncc3)(Cc3cccc(Cl)c3Cl)C2=O)cc1` (stereo not given), the response is -11.4% (inactive).

As for `Cc1ccc2c(c1)C1CN(C)CCC1N2C(=O)Cn1nnc(-c2ccccc2F)n1` (stereo not given), the response was 3.52% (inactive).

For the compound `COc1ccc(C(=O)CC2C(=O)N(C)C(=O)N(C)C2=O)cc1`, the response is 8.45% (inactive).

As for `COc1ccc(N2C(=O)/C(=C/c3ccco3)C(=O)NC2=S)cc1`, the response is 11.6% (inactive).

Turning to `CCN(N=Nc1nonc1OC)c1nonc1OC`, the response is -1.92% (inactive).

For the compound `O=C(N/N=C/c1c(O)n(Cc2ccccc2)c(=O)[nH]c1=O)c1ccccc1`, the response is -4.99% (inactive).

For `O=C1NC(=O)C(CCc2ccccn2)(Cc2cccc(Cl)c2Cl)C(=O)N1c1ccc(Br)cc1` (stereo not given), the response was 51.1% (active).

The record behind these values is PubChem BioAssay AID504454 (NMMLSC, 2011).
